The subject of one test is TIE1. As to conditions: concentration: 1 μM, replicates: in singlicate; n = 1.
In another test the test system is T1, TIE2.
T1 construct: gene TEK
As to conditions: concentration: 1 μM, replicates: in singlicate, n = 1.

A further test concerns TLK1. As to conditions: concentration: 1 μM, replicates: in singlicate, n = 1.
For a further test, the system named is TLK2. As to conditions: concentration: 1 μM, replicates: in singlicate, n = 1.
In a further test the test system is TNIK. As to conditions: concentration: 1 μM, replicates: in singlicate, n = 1.
The test system of the next test is TNK1. As to conditions: concentration: 1 μM, replicates: in singlicate, n = 1.
In another test the test system is TNK2. As to conditions: concentration: 1 μM, replicates: in singlicate; n = 1.
For another test, the system named is TNNI3K. As to conditions: concentration: 1 μM, replicates: in singlicate, n = 1.
Another test concerns T2, TRKA.
T2 construct: gene NTRK1
As to conditions: concentration: 1 μM, replicates: in singlicate, n = 1.

A further test has as its system TRKB. As to conditions: concentration: 1 μM, replicates: in singlicate, n = 1.
The test system of a further test is T3, TRKC.
T3 construct: gene NTRK3
As to conditions: concentration: 1 μM, replicates: in singlicate, n = 1.

A further test deals with TRPM6. As to conditions: concentration: 1 μM, replicates: in singlicate, n = 1.
The subject of a further test is TSSK1B. As to conditions: concentration: 1 μM, replicates: in singlicate; n = 1.
The test system of the next test is TSSK3. As to conditions: concentration: 1 μM, replicates: in singlicate, n = 1.
In the next test the test system is TTK. As to conditions: concentration: 1 μM, replicates: in singlicate, n = 1.
A further test concerns TXK. As to conditions: concentration: 1 μM, replicates: in singlicate; n = 1.
Test [1] deals with TYK2(JH1domain-catalytic). As to conditions: concentration: 1 μM, replicates: in singlicate, n = 1.
Test [2] has as its system TYK2(JH2domain-pseudokinase). As to conditions: concentration: 1 μM, replicates: in singlicate, n = 1.
The next test has as its system TYRO3. As to conditions: concentration: 1 μM, replicates: in singlicate; n = 1.
The next test deals with ULK1. As to conditions: concentration: 1 μM, replicates: in singlicate, n = 1.

Several values for one entry are separate records, joined by “and”; a condition that tells them apart may be missing. Equal values may be shown once. Read-outs that look alike come from different tables or passages of the source.
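Also: KINOMEscan kinase panel screen.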

Regarding `FC(F)(F)c1ccc(-c2nn3ncccc3c2-c2ccnc(Nc3cccc(C(F)(F)F)c3)n2)cc1` [GW828205], the “%Inh” value was found to be 0% with TIE1; 52% in the test with TIE2; 0% in the test with TLK1; 8% in the test on TLK2; 0% in the test on TNIK; 0% with TNK1. The “%Inh” value in the test on TNK2, with TNNI3K, in the test on TRKA, in the test with TRKB, in the test on TRKC and with TRPM6 was 0% throughout. In addition, the “%Inh” value in the test with TSSK1B was determined as 0%; with TSSK3, 0%; with TTK, 0%; in the test with TXK, 3%; in test [1], 0%; in [2], 0%. Moreover, the “%Inh” value with TYRO3 and in the test on ULK1 was 0% throughout.

In the case of `COc1ccc(-c2nc3n(c2-c2ccncc2)CCC3)cc1` [SKF-104493], the “%Inh” value is 0% with TIE1; 0% and 2% in the test with TIE2 (1 µM); 7% and 0% in the test with TLK1 (1 µM); 0% and 24% with TLK2 (1 µM); 0% and 11% in the test on TNIK (1 µM); 6% and 0% in the test with TNK1 (1 µM). Also, the “%Inh” value in the test on TNK2 was 0%; in the test with TNNI3K (1 µM) it was 25% and 6%; with TRKA (1 µM) it was 0% and 32%; with TRKB (1 µM), 13% and 0%; in the test on TRKC (1 µM) it was 25% and 5%; in the test on TRPM6 (1 µM), 0% and 3%. Also, the “%Inh” value with TSSK1B was 0%; with TSSK3 (1 µM), 21% and 8%; with TTK (1 µM), 30% and 0%; in the test with TXK, 0%; in [1] (1 µM) it was 7% and 0%; in [2] (1 µM) it was 9% and 1%. Besides, the “%Inh” value in the test with TYRO3 was 0%; in the test with ULK1 (1 µM), 7% and 0%.

`CSc1ccc(NC2=C(c3ccccc3Cl)C(=O)NC2=O)cc1` [SB-342411]: the “%Inh” value in the test on TIE1 was 40%; in the test on TIE2 it was 0%; with TLK1 it was 35%; with TLK2 it was 6%; in the test on TNIK it was 0%; in the test on TNK1 it was 0%. The “%Inh” value turned out to be 0% in the test on TNK2; 29% in the test on TNNI3K; 20% with TRKA; 0% in the test with TRKB; 0% in the test with TRKC; 0% in the test with TRPM6. For the same compound, the “%Inh” value is 21% in the test with TSSK1B; 10% in the test on TSSK3; 0% in the test on TTK; 3% with TXK; 0% in test [1]; 0% in test [2]. The figures for the “%Inh” value in the test with TYRO3 and in the test with ULK1 were 5% and 10%, respectively.

On to `O=c1cc(N2CCOCC2)nc2n(Cc3cccc(Cl)c3)ccn12` [GSK2296823], for which the “%Inh” value in the test on TIE1 is on record as 16%; with TIE2, 0%; in the test with TLK1, 0%; in the test with TLK2 it was 0%; in the test with TNIK, 0%; in the test on TNK1, 0%. Moreover, the “%Inh” value in the test with TNK2 is reported as 28%; in the test with TNNI3K it was 1%; in the test on TRKA, 0%; with TRKB it was 0%; with TRKC, 0%; in the test with TRPM6, 11%. For the same compound, the “%Inh” value in the test with TSSK1B is listed as 0%; in the test with TSSK3, 3%; in the test with TTK, 9%; with TXK, 18%; in [1], 14%; in test [2], 7%. For the same compound, the “%Inh” value in the test with TYRO3 is given as 9%; with ULK1, 16%.

With `Clc1ccc(-c2cc(-c3c[nH]nc3-c3ccccn3)ccn2)cc1` [GW681251], the “%Inh” value in the test on TIE1 worked out at 33%; in the test with TIE2, 0%; in the test with TLK1 it was 0%; with TLK2, 0%; with TNIK, 80%; in the test with TNK1, 0%. The “%Inh” value in the test with TNK2 was found to be 0%; in the test on TNNI3K, 17%; in the test with TRKA, 0%; with TRKB it was 0%; in the test on TRKC, 100%; in the test with TRPM6, 0%. In addition, the “%Inh” value in the test with TSSK1B is listed as 13%; with TSSK3, 16%; in the test with TTK, 17%; with TXK, 0%; in test [1], 3%; in test [2] it was 0%. Moreover, the “%Inh” value with TYRO3 and in the test on ULK1 was 0% each time.

Consider `Cl.c1ccc(Cn2ncc3cc(Nc4ncnc5ccccc45)ccc32)cc1` [GW273749], for which the “%Inh” value in the test with TIE1 is 0%; in the test on TIE2, 0%; in the test with TLK1, 15%; in the test with TLK2 it was 0%; in the test with TNIK, 0%; in the test on TNK1, 0%. In addition, the “%Inh” value in the test on TNK2 was found to be 12%; in the test with TNNI3K it was 0%; with TRKA, 0%; in the test on TRKB it was 0%; with TRKC it was 0%; with TRPM6 it was 37%. Besides, the “%Inh” value with TSSK1B stood at 0%; in the test with TSSK3 it was 11%; with TTK, 18%; in the test on TXK, 11%; in test [1], 0%; in test [2], 12%. Also, the results for the “%Inh” value in the test with TYRO3 and in the test on ULK1 were 0% and 19%, respectively.

Consider `C[C@@H]1CCN(C(=O)CO)C[C@@H]1N(C)c1ncnc2[nH]ccc12`, for which the “%Inh” value stood at 3% with TIE1; 2% in the test on TIE2; 0% with TLK1; 0% in the test with TLK2; 6% in the test with TNIK; 62% in the test with TNK1. Also, the “%Inh” value is 0% with TNK2; 0% with TNNI3K; 15% with TRKA; 10% in the test with TRKB; 0% in the test on TRKC; 0% with TRPM6. Further, the “%Inh” value in the test with TSSK1B came out at 0%; in the test with TSSK3, 0%; in the test with TTK, 0%; in the test on TXK, 7%; in test [1], 90.6%; in test [2] it was 0%. Further, the “%Inh” value in the test with TYRO3 and in the test on ULK1 was 0% each time.

As to `CC(C)N1CCC(n2cnc(-c3ccc(F)cc3)c2-c2ccnc(N)n2)CC1` [SB-223132], the “%Inh” value in the test with TIE1 was 0%; in the test on TIE2, 96.9%; in the test with TLK1, 5%; in the test with TLK2, 0%; in the test on TNIK, 11%; in the test with TNK1, 3%. Besides, the “%Inh” value in the test with TNK2 is reported as 0%; in the test on TNNI3K, 4%; in the test with TRKA, 0%; in the test with TRKB, 0%; in the test with TRKC, 0%; in the test on TRPM6 it was 0%. Moreover, the “%Inh” value in the test on TSSK1B is listed as 0%; in the test with TSSK3 it was 0%; in the test with TTK, 14%; in the test on TXK, 21%; in test [1] it was 0%; in test [2], 2%. For the same compound, the “%Inh” value in the test with TYRO3 and with ULK1 was 0% throughout.

For the compound `Nc1n[nH]c2nnc(-c3ccccc3)cc12` [SB-517389], the “%Inh” value with TIE1 is 0%; in the test with TIE2, 0%; with TLK1 it was 15%; with TLK2 it was 0%; in the test on TNIK, 0%; with TNK1, 0%. The “%Inh” value with TNK2 is recorded as 20%; with TNNI3K, 13%; in the test on TRKA, 0%; with TRKB, 0%; in the test on TRKC, 0%; in the test with TRPM6 it was 35%. The “%Inh” value is 9% in the test with TSSK1B; 100% in the test on TSSK3; 0% in the test with TTK; 25% in the test on TXK; 36% in test [1]; 79% in test [2]. Further, the “%Inh” value in the test with TYRO3 is 0%; in the test with ULK1 it was 20%.

With `O=C(NCCCN1CCCC1=O)c1cnc(NCc2cc(Cl)ccc2Cl)nc1NC1CCNCC1`, the “%Inh” value in the test on TIE1 came out at 1%; in the test with TIE2 it was 2%; in the test on TLK1, 12%; with TLK2, 0%; with TNIK it was 0%; with TNK1, 34%. Also, the “%Inh” value in the test on TNK2 is 0%; in the test with TNNI3K, 0%; in the test on TRKA it was 69%; with TRKB, 32%; with TRKC it was 15%; with TRPM6, 0%. The “%Inh” value (in the test with TSSK1B; in the test on TSSK3; in the test on TTK; in the test with TXK; in test [1]; in [2]) was 0% throughout. For the same compound, the “%Inh” value came out at 14% with TYRO3 and 0% in the test on ULK1.
